Here are results for 22 molecules from PubChem BioAssay (Tox21).

A number with no mark means an inactive call. Records with an inconclusive call do not appear. Active and inactive are the calls of the source. Unless noted, the call rests on the fitted dose curve; in most records, active means well fitted curve in the direction sought with a large enough effect in the repeat runs; inconclusive means weak or mixed curves; inactive means flat fitted curve, though single readings scatter.

Assay [1] is described as follows: qHTS assay to test for compound auto fluorescence at 535 nm (green) in HEK293 cells (AID 720680).
Assay [2] in a line: qHTS assay to test for compound auto fluorescence at 460 nm (blue) in HEK293 cell free culture (AID 720681). The procedure, abridged: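 Test compounds were pinned into cell-free culture medium (DMEM with 10% FBS) and fluorescence was read directly at Ex/Em 405/460 nm. Signals were expressed as fluorescence equivalents of triamterene, with DMSO vehicle as control.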
Assay [3] is described as follows: qHTS assay to test for compound auto fluorescence at 535 nm (green) in HEK293 cell free culture (AID 720682). The gist of the method: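 DMEM + 10% FBS, cell-free; cpd or DMSO pinned in; Ex485/Em535 read; output as fluorescein-equivalent signal.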
The nature of assay [4]: qHTS assay to test for compound auto fluorescence at 590 nm (red) in HEK293 cell free culture (AID 720683). The procedure, abridged: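 Tox21 10K library compounds were pinned into cell-free DMEM with 10% FBS and fluorescence was read at excitation 540 nm. Activity is expressed as Rose Bengal sodium equivalency.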
The nature of assay [5]: qHTS assay to test for compound auto fluorescence at 590 nm (red) in HepG2 cell free culture (AID 720684). The gist of the method:
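Red fluorescence (540 nm excitation, 590 nm emission) was measured after compound transfer into cell-free MEM supplemented with 10% FBS. Values are equivalencies against Rose Bengal sodium.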

Assay [6] is described as follows: qHTS assay to test for compound auto fluorescence at 460 nm (blue) in HepG2 cell free culture (AID 720685). The gist of the method:
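Compound (23 nL) or DMSO pinned into cell-free MEM with 10% FBS; blue fluorescence read at 405/460 nm excitation/emission, expressed as auto-fluorescence equivalency to triamterene.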

The nature of assay [7]: qHTS assay to test for compound auto fluorescence at 535 nm (green) in HepG2 cell free culture (AID 720686).
Assay [8] can be described thus: qHTS assay to test for compound auto fluorescence at 460 nm (blue) in HepG2 cells (AID 720687). The gist of the method: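 Cells (2,000/well in MEM with 10% FBS) attached overnight at 37 C, then were exposed to compound or DMSO for 1 hr at 37 C, 5% CO2. Fluorescence read at Ex/Em 405/460 nm, expressed as triamterene-equivalent signal.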
Assay [9] has as its target Glucocorticoid receptor (Homo sapiens) (UniProt P04150). The experiment in a line: qHTS assay to identify small molecule agonists of the glucocorticoid receptor (GR) signaling pathway (AID 720691; active means well fitted activation curve with a large enough effect in the signal ratio in the repeat runs, not every such curve was filed as active; the % refers to the signal ratio). The procedure, abridged: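 Agonist mode in a HeLa line carrying a GRE-controlled beta-lactamase reporter. Compounds act for 18 h at 37 C before a 2 h room-temperature FRET substrate step and fluorescence reading.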

Assay [10] shares this target. The experiment in a line: qHTS assay to identify small molecule antagonists of the glucocorticoid receptor (GR) signaling pathway (AID 720692; active means well fitted inhibition curve with a large enough effect in the signal ratio in the repeat runs, not every such curve was filed as active; the % refers to the signal ratio; further: potency means the concentration at half of the fitted maximal effect). The procedure, abridged:
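Cells plated, rested 4 h at 37 C/5% CO2; compounds in DMSO pin-transferred; dexamethasone added to 5 nM final; 18 h at 37 C; B/G FRET substrate added, 2 h room temperature; fluorescence measured.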
On the % scale 0 is the no-effect control and ±100 the full control effect.

Sequence of Glucocorticoid receptor (Homo sapiens) (P04150 whole entry, looked up): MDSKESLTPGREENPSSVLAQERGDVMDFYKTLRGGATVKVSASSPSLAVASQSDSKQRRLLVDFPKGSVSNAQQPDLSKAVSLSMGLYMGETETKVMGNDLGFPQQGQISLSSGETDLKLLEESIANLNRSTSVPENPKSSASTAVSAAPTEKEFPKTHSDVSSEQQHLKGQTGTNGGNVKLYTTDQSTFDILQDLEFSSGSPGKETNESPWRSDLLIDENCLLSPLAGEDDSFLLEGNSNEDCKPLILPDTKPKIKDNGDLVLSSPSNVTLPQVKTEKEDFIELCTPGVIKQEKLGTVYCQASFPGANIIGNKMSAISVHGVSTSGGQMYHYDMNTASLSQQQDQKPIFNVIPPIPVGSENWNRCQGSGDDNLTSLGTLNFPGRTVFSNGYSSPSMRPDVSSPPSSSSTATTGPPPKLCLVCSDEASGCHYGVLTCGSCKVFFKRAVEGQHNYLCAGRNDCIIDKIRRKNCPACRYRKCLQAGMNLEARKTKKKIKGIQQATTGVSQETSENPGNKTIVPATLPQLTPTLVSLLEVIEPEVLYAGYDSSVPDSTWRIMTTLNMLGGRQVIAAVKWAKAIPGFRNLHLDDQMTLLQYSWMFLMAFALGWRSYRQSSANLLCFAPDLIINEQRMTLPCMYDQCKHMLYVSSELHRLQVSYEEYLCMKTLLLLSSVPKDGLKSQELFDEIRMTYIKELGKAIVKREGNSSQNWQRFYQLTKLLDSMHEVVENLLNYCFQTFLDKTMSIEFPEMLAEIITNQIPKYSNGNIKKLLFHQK

In the case of `O=c1[nH]c2ccccc2n1C1CCN(CCCC(c2ccc(F)cc2)c2ccc(F)cc2)CC1`, the result in [1], in [3], in assay [4], in assay [5] and in [7] was inactive. Further, the Potency result in [2], in [6] and in assay [8] was “inactive” in each case.

Consider `C[C@]12CC[C@@H]3c4ccc(OC(=O)N(CCCl)CCCl)cc4CC[C@H]3[C@@H]1CC[C@@H]2O`, for which the molecule was called inactive in assay [1], in [3], in [4], in [5] and in assay [7]. For the same molecule, the Potency result in assay [2], in assay [6], in [8], in [9] and in assay [10] was “inactive” in each case.

Regarding `ClCc1ccc(Cl)cc1Cl`, the call in assay [1], in [3], in assay [4], in assay [5] and in assay [7] was inactive. In addition, the Potency entry in assay [2], in assay [6], in assay [8] and in [10] was “inactive” each time.

With `C[C@@H]1O[C@@H](O[C@@H]2C=C3CC[C@@H]4[C@H](CC[C@]5(C)[C@@H](c6ccc(=O)oc6)CC[C@]45O)[C@@]3(C)CC2)[C@H](O)[C@H](O)[C@H]1O`, the fluorescence, % of fluorescein in assay [1] was 0.0243% [at 18.6 µM]. For the same molecule, the fluorescence, % of fluorescent control in assay [2] was 0.328% [at 18.6 µM]; in assay [4], -0.024% [at 18.6 µM]; in assay [6] it was 0.14% [at 18.6 µM]; in [8], 0.187% [at 18.6 µM]. Further, the activity change in assay [3] was 0.0268% [at 18.6 µM]. Moreover, the fluorescence, % of Rose Bengal in [5] was -0.272% [at 18.6 µM]. The fluorescence, % of fluorescein control in assay [7] is -0.0466% [at 18.6 µM]. For the same molecule, the Potency entry in assay [9] was “inactive”. Also, the Potency in assay [10] is 0.0574 µM (active).

For `Nc1ccccc1C(=O)Oc1ccc2ccccc2c1`, the result in [1], in assay [3], in assay [4], in assay [5] and in assay [7] was inactive. Further, the Potency result in assay [2], in assay [6], in assay [8], in assay [9] and in assay [10] was “inactive” each time.

Take `CN(C)C1CSSSC1`: the outcome in assay [1], in [3], in assay [4], in assay [5] and in assay [7] was inactive. The Potency entry in assay [2], in [6], in assay [8] and in [9] was “inactive” in each case.

Take `CN(C)c1ccc(N=Nc2ccccc2)cc1`: the molecule was called inactive in assay [1], in [3], in assay [4], in [5] and in assay [7]. For the same molecule, the Potency result in [2], in [6], in [8], in [9] and in assay [10] was “inactive” in each case.

`S=C(SSC(=S)N1CCCCC1)N1CCCCC1`: the result in [1], in assay [3], in assay [4], in [5] and in assay [7] was inactive. The Potency entry in assay [2], in assay [6], in assay [8] and in [10] was “inactive” each time.

For `CC(c1ccc(O)cc1)c1ccc(O)cc1`, the molecule was classed as inactive in [1], in assay [3], in [4], in [5] and in [7]. For the same molecule, the Potency entry in assay [2], in assay [6], in [8] and in assay [10] was “inactive” in each case.

With `CCOC(=O)CC(=O)CCl`, the molecule was called inactive in assay [1], in [3], in [4], in assay [5] and in assay [7]. The Potency result in assay [2], in [6], in assay [8] and in assay [9] was “inactive” in each case.

With `Nc1ccccc1C(=O)OC/C=C/c1ccccc1`, the molecule was classed as inactive in [1], in [3], in assay [4], in assay [5] and in assay [7]. Also, the Potency entry in [2], in [6], in [8] and in assay [10] was “inactive” in each case.

With `C[C@@H]1O[C@@H](O[C@H]2C[C@@H](O)[C@]3(CO)[C@H]4[C@H](O)C[C@]5(C)[C@@H](C6=CC(=O)OC6)CC[C@]5(O)[C@@H]4CC[C@]3(O)C2)[C@H](O)[C@H](O)[C@H]1O`, the result in assay [1], in assay [3], in assay [4], in assay [5] and in [7] was inactive. Besides, the Potency entry in assay [2], in assay [6] and in assay [8] was “inactive” each time. Further, in assay [10], the Potency is 0.268 µM (active).

Turning to `FC(F)(F)c1cccc(C2=CCN(CCc3ccc4ccccc4c3)CC2)c1`, the result in assay [1], in [3], in assay [4], in [5] and in [7] was inactive. The Potency entry in assay [2], in [6], in assay [8] and in assay [10] was “inactive” each time.

Consider `CCCCOCN(C(=O)CCl)c1c(CC)cccc1CC`, for which the call in [1], in assay [3], in assay [4], in [5] and in [7] was inactive. For the same molecule, the Potency entry in assay [2], in [6], in assay [8] and in assay [9] was “inactive” in each case. Also, the Potency in assay [10] was 21.9 µM (active).

As to `Fc1ccc(Oc2ccnc3cc(Cl)cc(Cl)c23)cc1`, the result in [1], in assay [3], in assay [4], in [5] and in [7] was inactive. Also, the Potency entry in assay [2], in [6], in assay [8] and in assay [9] was “inactive” throughout.

Turning to `C[C@H]1O[C@@H](O[C@H]2[C@@H](O)C[C@H](O[C@H]3[C@@H](O)C[C@H](O[C@H]4CC[C@@]5(C)[C@H](CC[C@@H]6[C@@H]5CC[C@]5(C)[C@@H](C7=CC(=O)OC7)CC[C@]65O)C4)O[C@@H]3C)O[C@@H]2C)C[C@H](O)[C@@H]1O`, the molecule was classed as inactive in assay [1], in assay [3], in [4], in [5] and in assay [7]. The Potency result in [2], in assay [6], in assay [8] and in assay [9] was “inactive” in each case. The Potency in assay [10] is 0.425 µM (active).

`CC(C)OC(=O)C(O)(c1ccc(Cl)cc1)c1ccc(Cl)cc1`: the result in assay [1], in assay [3], in [4], in [5] and in assay [7] was inactive. For the same molecule, the Potency result in [2], in assay [6], in assay [8] and in assay [9] was “inactive” each time. Moreover, the Potency in assay [10] is 30.9 µM (active).

On to `CC(C)CC(C)(c1ccc(O)cc1)c1ccc(O)cc1`, for which the result in assay [1], in [3], in [4], in assay [5] and in assay [7] was inactive. For the same molecule, the Potency result in assay [2], in assay [6] and in assay [8] was “inactive” in each case. In addition, the Potency in assay [10] was 19.5 µM (active).

For `CC1CCC(C(C)C)C(OC(=O)c2ccccc2N)C1` (configuration not stated), the call in assay [1], in [3], in assay [4], in assay [5] and in [7] was inactive. Further, the Potency entry in assay [2], in assay [6], in assay [8] and in [10] was “inactive” in each case.

`ClC1=C(Cl)[C@]2(Cl)[C@@H]3[C@@H]4C[C@@H]([C@H]5O[C@@H]45)[C@@H]3[C@@]1(Cl)C2(Cl)Cl`: the result in assay [1], in assay [3], in assay [4], in assay [5] and in assay [7] was inactive. The Potency result in assay [2], in assay [6], in assay [8] and in assay [9] was “inactive” throughout. The Potency in assay [10] is 36.7 µM (active).

For the molecule `CC[C@H](C)[C@H]1O[C@]2(C=C[C@@H]1C)C[C@@H]1C[C@@H](C/C=C(\C)[C@@H](O[C@H]3C[C@H](OC)[C@@H](O[C@H]4C[C@H](OC)[C@@H](O)[C@H](C)O4)[C@H](C)O3)[C@@H](C)/C=C/C=C3\CO[C@@H]4[C@H](O)C(C)=C[C@@H](C(=O)O1)[C@]34O)O2`, the molecule was called inactive in assay [1], in assay [3], in assay [4], in assay [5] and in [7]. Also, the Potency entry in assay [2], in assay [6], in assay [8] and in assay [9] was “inactive” in each case. In assay [10], the Potency is 23.9 µM (active).

Regarding `CCCN(CCC)CCc1c[nH]c2ccccc12`, the molecule was classed as inactive in assay [1], in assay [3], in assay [4], in assay [5] and in assay [7]. Further, the Potency entry in assay [2], in assay [6], in assay [8], in assay [9] and in assay [10] was “inactive” throughout.
